Screens as filed in PubChem BioAssay.
hgDAF12 agonist – H. glycines DAF-12 receptor agonists, primary screen, cell-based, luminescence, HEK293, GAL4 fusion, UAS-luciferase | Nuclear hormone receptor DAF-12 (Heterodera glycines), GAL4 fusion | HEK293 GAL4-hgDAF12 UAS-luciferase reporter, agonist luminescence; normalized to butyrate control | activation, % at 6.8 µM | 370,000 compounds, 1.8% hits | AID 687014, 2013;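 active = activation above a cutoff set at the mean of all screened compounds plus 3 SD, cut at about 10% in these data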;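 also: 0% = DMSO wells and 100% = sodium butyrate wells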
ssDAF12 agonist – S. stercoralis DAF-12 nuclear receptor activators, primary screen, cell-based, luminescence, HEK293, GRIP1 co-expression, lit1-tk-luc; 370,000 compounds, 1% hits; HEK293 ssDAF-12/GRIP1 lit1-tk-luc reporter; % of 3 µM dafachronic acid response; activation, % at 6.8 µM; Nuclear hormone receptor DAF-12 (Strongyloides stercoralis); AID 652126, 2013;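 active = activation above the mean over all tested compounds plus 3 SD, cut at about 0.9% in these data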;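 also: 0% = DMSO-only wells and 100% = 3 µM delta7-dafachronic acid wells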
DAX1 inh-1 – DAX1 (NR0B1) inhibitors, primary screen, cell-based, HEK293, Gal4-DAX1, luciferase luminescence. Nuclear receptor subfamily 0 group B member 1 (Homo sapiens), P51843. HEK293 Gal4-DAX1 luciferase reporter. inhibition, % at 6.75 µM. 340,000 compounds, 0.99% hits. AID 504766, 2011;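 active = inhibition above the mean over all tested compounds plus 3 SD, cut at about 4.2% in these data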;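 also: 0% = DAX1-transfected cells with DMSO and 100% = empty-vector control cells with DMSO; inhibition shows as a rise in luminescence from relieved DAX1 repression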
Target sequence (P51843 207-470 limits assumed): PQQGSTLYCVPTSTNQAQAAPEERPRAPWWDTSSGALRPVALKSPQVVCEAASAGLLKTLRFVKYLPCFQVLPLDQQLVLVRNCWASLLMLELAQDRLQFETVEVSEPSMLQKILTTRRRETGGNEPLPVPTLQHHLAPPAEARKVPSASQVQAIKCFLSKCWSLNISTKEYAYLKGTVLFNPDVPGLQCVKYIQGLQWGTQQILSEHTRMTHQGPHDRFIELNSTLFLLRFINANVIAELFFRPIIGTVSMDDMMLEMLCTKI
DAX1 inh-2 – DAX1 (NR0B1) inhibitors on StAR promoter, primary screen, cell-based, luminescence, SF-1 (NR5A1), full-length DAX-1; HEK293T StAR-luciferase reporter, SF-1/DAX-1 repression relief; inhibition, % at 6.8 µM; 370,000 compounds, 1.1% hits; AID 652010, 2013;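 active = inhibition above the mean over all tested compounds plus 3 SD, cut at about 3.6% in these data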;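 also: 0% = DAX-1 cells with DMSO and 100% = cells lacking DAX-1 with DMSO; higher inhibition means more luminescence from relief of DAX-1 repression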
hcDAF-12 act – H. contortus DAF-12 nuclear receptor activators, primary screen, cell-based, luminescence, HEK293, lit1-tk-luc reporter. AID 652067, 2013. 370,000 compounds, 1.4% hits. HEK293 hcDAF-12 lit1-tk-luc reporter; 0% DMSO, 100% Δ7-dafachronic acid. activation, % at 6.8 µM;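 active = activation above the mean of all tested compounds plus 3 SD, cut at about 5.5% in these data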;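 also: 100% = response to 3 µM Δ7-dafachronic acid high control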
AHR act – AHR activators, primary screen, cell-based, luminescence, luciferase reporter, human; Aryl hydrocarbon receptor (Homo sapiens), P35869; AHR-responsive luciferase reporter cells; activation, % at 5 µM; 320,000 compounds, 2.5% hits; in the data active = activation above about 47%;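 also: 0% = vehicle wells and 100% = reference agonist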
* = called active by the depositor; . = no result shown. In the library only some 5.7% were active in any assay of this set; here they are far more common.

SMILES | hgDAF12 agonist | ssDAF12 agonist | DAX1 inh-1 | DAX1 inh-2 | hcDAF-12 act | AHR act
Cc1ccc(OCC(=O)Nc2ccc(S(=O)(=O)N(C)C3CCN(C)CC3)cc2)c(C)c1 | 1 | -1 | 1 | 1 | 0 | -2
Cc1ccc(S(=O)(=O)N/N=C/c2c[nH]c3ccccc23)cc1 | 1 | 0.9* | -1 | -1 | 1 | 12
O=[N+]([O-])c1ccc(OCCCCCN2CCOCC2)cc1 | 7 | 0 | 5.0* | 0 | 4 | -2
CCCCn1c(N)c(N(CCOC)C(=O)CCN2C(=O)C3CC=CCC3C2=O)c(=O)[nH]c1=O (configuration not stated) | 3 | -1 | -1 | -1 | 0 | .
CCOC(=O)c1nc(-c2ccc(OC)c(OC)c2)cnc1C#N | -4 | -1 | 6.9* | 1 | 4 | 1
CCOC(=O)C1CCN(C(=O)C2(NC(=O)NC3CCCCC3)CCCCC2)CC1 | 0 | -1 | 0 | 0 | -2 | 0
CCC1NC(=O)c2cc3ccccc3cc2-n2c1nc1cc(F)ccc1c2=O (configuration not stated) | -4 | 0 | -1 | 0 | 0 | .
Cc1ccc(-c2nnc(Cc3ccc([N+](=O)[O-])cc3)o2)cc1 | 12* | -1 | 2 | 1 | 3 | 0
CN(C(=O)c1cccc(NC(=O)c2ccco2)c1)c1ccccc1 | -2 | -1 | 0 | 0 | 0 | 1
CC(C)Cn1c(C(C)C)nc([N+](=O)[O-])c1S(=O)(=O)c1ccc(F)cc1 | 1 | -2 | -3 | -1 | -2 | 5
CSc1ccccc1NC(=O)CN(C)C(=O)c1c(C)nn(Cc2ccccc2)c1C | 0 | -1 | 0 | -1 | 0 | 0
CCOc1cc(-c2nnc(-c3ccco3)o2)cc(OCC)c1OCC | 0 | -2 | 0 | -2 | -1 | 2
C[C@@H]1CN([C@H](C)CO)C(=O)c2c(c3ccccc3n2C)-c2ccccc2CO[C@H]1CN(C)C(=O)c1cc(Cl)cc(Cl)c1 | -2 | 0 | 4.3* | 0 | 0 | .
O=C(NC1CCCCC1)c1cc([N+](=O)[O-])ccc1N1CCCCC1 | 1 | -2 | 1 | 0 | -2 | 0
CC1(C)CCc2c([nH]c3ccccc3c2=O)O1 | -5 | -1 | 5.5* | 0 | -2 | 1
C#CCOCCOCCOCCNc1nc(N2CCN(C(=O)Cn3cc(CCCN=C(N)N)nn3)CC2)nc(N2CCN(C(=O)[C@H](CCCCN)n3cc(CCCC)nn3)CC2)n1 | 12* | -1 | 1 | 0 | 0 | -1
O=C(Cn1cnc2c(NCc3ccccc3)ncnc21)N1CCN(c2ccccn2)CC1 | 2 | -1 | 0 | 0 | -2 | .
CCN(Cc1ccccc1)S(=O)(=O)c1cn(C)cn1 | 13* | -1 | 1 | 0 | 0 | -2
N#Cc1c(/N=C/c2ccco2)oc(-c2ccccc2)c1-c1ccccc1 | 5 | -1 | -2 | 0 | 3 | 3
COc1ccc(CCc2nnc(CCC(=O)N(C)Cc3ccnc4ccccc34)o2)cc1 | -1 | -2 | -4 | -2 | -4 | 0
CCC(CO)Nc1ccn2nc(-c3cccc(Cl)c3)cc2n1 (configuration not stated) | 13* | 0 | . | 3.9* | 4 | .
CC(C)Nc1nc(-c2ccccn2)nc(-c2ccccc2)c1C#N | 0 | -1 | 4.8* | 0 | -2 | 0
Nc1n[nH]c(N)c1N=Nc1ccc(Cl)cc1 | 13* | -1 | -1 | 0 | 2 | -1
O=C(Nc1ccc(Cl)cn1)Nc1ccc(Cl)cn1 | 1 | -2 | 0 | -1 | 0 | 14
COc1ccccc1/C=C/C(=O)c1ccccc1 | 13* | 0 | 0 | 0 | 1 | .
Cc1ccc(Nc2nc(COC(=O)C3CC3)cs2)cc1 | 11* | -1 | 0 | 2 | 2 | 4
O=C(/C=C/c1ccc2c(c1)OCO2)Nc1nncs1 | 6 | 0 | . | 1 | 1 | 89*
